Assay results reported in the supplement of paper PMC10849652.
The full data set covers some 8,800 targets. This sample favours those with a hit. About 0.5% of all pairs of compound and target were hits. Unmarked numbers belong to inactive results.

What was measured:
Test in all cases: log2 fold change, soluble protein after heating vs DMSO (PISA); higher = thermal stabilisation; K562 lysate, 10 uM; active = over 0.2 and 3.5 SD of the protein, either way, in both replicates (recomputed)
lapatinib = compound: CS(=O)(=O)CCNCc1ccc(-c2ccc3ncnc(Nc4ccc(OCc5cccc(F)c5)c(Cl)c4)c3c2)o1 [lapatinib]
Summary of the method: (§1)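 A 30 min treatment with 10 μM compound was applied to crude K562 extract at 1 mg/mL protein in PBS pH 7.4 with 1 mM MgCl2. Heating for 3 min spanned 48°C-58°C, after which aliquots were pooled, adjusted to 0.5% NP-40 at 4°C and spun at 21,000xg for 90 min. TMTpro 16plex LC-MS/MS of the supernatant, with channel sums equalised, gave values recorded as log-two fold change in thermal stability against solvent controls, from duplicates.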

pictilisib = compound: CS(=O)(=O)N1CCN(Cc2cc3nc(-c4cccc5[nH]ncc45)nc(N4CCOCC4)c3s2)CC1 [pictilisib]
Summary of the method: as §1

crizotinib = compound: C[C@@H](Oc1cc(-c2cnn(C3CCNCC3)c2)cnc1N)c1c(Cl)ccc(F)c1Cl [crizotinib]
Summary of the method: as §1

[1] = compound: C[C@H](C1=CC=C(C=C1)C(=O)NC2=C3C=CNC3=NC=C2)N
Summary of the method: as §1

duvelisib = compound: C[C@H](Nc1ncnc2nc[nH]c12)c1cc2cccc(Cl)c2c(=O)n1-c1ccccc1 [duvelisib]
Summary of the method: as §1

gandotinib = compound: Cc1cc(Nc2cc(CN3CCOCC3)c3nc(C)c(Cc4ccc(Cl)cc4F)n3n2)n[nH]1 [gandotinib]
Summary of the method: as §1

tozasertib = compound: Cc1cc(Nc2cc(N3CCN(C)CC3)nc(Sc3ccc(NC(=O)C4CC4)cc3)n2)n[nH]1 [tozasertib]
Summary of the method: as §1

doramapimod = compound: Cc1ccc(-n2nc(C(C)(C)C)cc2NC(=O)Nc2ccc(OCCN3CCOCC3)c3ccccc23)cc1 [doramapimod]
Summary of the method: as §1

bafetinib = compound: Cc1ccc(NC(=O)c2ccc(CN3CC[C@H](N(C)C)C3)c(C(F)(F)F)c2)cc1Nc1nccc(-c2cncnc2)n1 [bafetinib]
Summary of the method: as §1

[2] = compound: Cc1cccc(CC(=O)N2CCc3c2ccc(-c2cn(C)c4ncnc(N)c24)c3F)n1
Summary of the method: as §1

nilotinib = compound: Cc1cn(-c2cc(NC(=O)c3ccc(C)c(Nc4nccc(-c5cccnc5)n4)c3)cc(C(F)(F)F)c2)cn1 [nilotinib]
Summary of the method: as §1

[3] = compound: Cc1nc(Nc2n[nH]c3c2CN(C(=O)N[C@H](CN(C)C)c2ccccc2)C3(C)C)c2sccc2n1
Summary of the method: as §1

dasatinib = compound: Cc1nc(Nc2ncc(C(=O)Nc3c(C)cccc3Cl)s2)cc(N2CCN(CCO)CC2)n1 [dasatinib]
Summary of the method: as §1

[4] = compound: Cc1ncc(-c2ccnc(Nc3ccc(S(C)(=O)=O)cc3)n2)n1C(C)C
Summary of the method: as §1

[5] = compound: Cn1cc(-c2ccc3c(c2)CCN3C(=O)Cc2cccc(C(F)(F)F)c2)c2c(N)ncnc21
Summary of the method: as §1

quisinostat = compound: Cn1cc(CNCC2CCN(c3ncc(C(=O)NO)cn3)CC2)c2ccccc21 [quisinostat]
Summary of the method: as §1

tipifarnib = compound: Cn1cncc1[C@@](N)(c1ccc(Cl)cc1)c1ccc2c(c1)c(-c1cccc(Cl)c1)cc(=O)n2C [tipifarnib]
Summary of the method: as §1

[6] = compound: NC(=O)Nc1cc(-c2cccc(F)c2)sc1C(=O)N[C@H]1CCCNC1
Summary of the method: as §1

[7] = compound: NC(=O)c1cnc(N[C@@H]2CCCC[C@@H]2N)nc1Nc1cccc(-n2nccn2)c1
Summary of the method: as §1

[8] = compound: NC1(c2ccc(-c3nc4ccn5c(=O)[nH]nc5c4cc3-c3ccccc3)cc2)CCC1
Summary of the method: as §1

Sequence of UniProt Q9NRF8 (Q9NRF8 whole entry, looked up): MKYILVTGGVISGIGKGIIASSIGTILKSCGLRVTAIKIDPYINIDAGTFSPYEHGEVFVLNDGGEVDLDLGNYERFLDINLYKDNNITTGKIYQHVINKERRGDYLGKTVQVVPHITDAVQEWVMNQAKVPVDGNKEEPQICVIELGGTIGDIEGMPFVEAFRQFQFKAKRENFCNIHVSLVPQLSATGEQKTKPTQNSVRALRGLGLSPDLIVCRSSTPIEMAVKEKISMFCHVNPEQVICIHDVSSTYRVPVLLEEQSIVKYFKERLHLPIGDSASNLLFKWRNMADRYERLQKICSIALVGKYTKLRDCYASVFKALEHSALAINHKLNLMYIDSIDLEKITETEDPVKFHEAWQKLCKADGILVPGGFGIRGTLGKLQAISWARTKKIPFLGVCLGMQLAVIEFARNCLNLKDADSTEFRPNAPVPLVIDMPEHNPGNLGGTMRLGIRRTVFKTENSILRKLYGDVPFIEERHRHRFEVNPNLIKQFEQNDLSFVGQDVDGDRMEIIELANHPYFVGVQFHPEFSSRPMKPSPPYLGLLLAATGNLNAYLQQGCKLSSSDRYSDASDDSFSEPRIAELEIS
Sequence of UniProt Q9UHD1 (Q9UHD1 whole entry, looked up): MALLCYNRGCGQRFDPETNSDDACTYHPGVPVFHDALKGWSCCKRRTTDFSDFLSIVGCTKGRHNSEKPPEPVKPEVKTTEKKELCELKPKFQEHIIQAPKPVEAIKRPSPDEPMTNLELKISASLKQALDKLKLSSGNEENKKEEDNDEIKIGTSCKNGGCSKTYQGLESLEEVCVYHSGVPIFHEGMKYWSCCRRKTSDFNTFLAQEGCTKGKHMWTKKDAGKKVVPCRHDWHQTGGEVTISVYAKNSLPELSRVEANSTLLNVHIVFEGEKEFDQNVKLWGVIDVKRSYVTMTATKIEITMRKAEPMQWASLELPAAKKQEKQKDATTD
Sequence of UniProt P41240 (P41240 whole entry, looked up): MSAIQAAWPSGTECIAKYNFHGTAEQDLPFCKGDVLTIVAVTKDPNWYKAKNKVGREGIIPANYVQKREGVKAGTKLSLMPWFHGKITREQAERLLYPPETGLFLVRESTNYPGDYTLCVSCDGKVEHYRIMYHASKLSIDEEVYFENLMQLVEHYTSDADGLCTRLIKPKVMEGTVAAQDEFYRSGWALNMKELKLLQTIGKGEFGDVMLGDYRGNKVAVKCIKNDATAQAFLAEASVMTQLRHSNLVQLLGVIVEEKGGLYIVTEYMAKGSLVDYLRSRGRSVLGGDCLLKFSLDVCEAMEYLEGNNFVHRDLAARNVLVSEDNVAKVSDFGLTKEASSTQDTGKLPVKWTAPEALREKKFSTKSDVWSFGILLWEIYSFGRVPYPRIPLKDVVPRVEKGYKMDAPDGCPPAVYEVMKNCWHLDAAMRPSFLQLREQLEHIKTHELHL
Sequence of UniProt O00148 (O00148 whole entry, looked up): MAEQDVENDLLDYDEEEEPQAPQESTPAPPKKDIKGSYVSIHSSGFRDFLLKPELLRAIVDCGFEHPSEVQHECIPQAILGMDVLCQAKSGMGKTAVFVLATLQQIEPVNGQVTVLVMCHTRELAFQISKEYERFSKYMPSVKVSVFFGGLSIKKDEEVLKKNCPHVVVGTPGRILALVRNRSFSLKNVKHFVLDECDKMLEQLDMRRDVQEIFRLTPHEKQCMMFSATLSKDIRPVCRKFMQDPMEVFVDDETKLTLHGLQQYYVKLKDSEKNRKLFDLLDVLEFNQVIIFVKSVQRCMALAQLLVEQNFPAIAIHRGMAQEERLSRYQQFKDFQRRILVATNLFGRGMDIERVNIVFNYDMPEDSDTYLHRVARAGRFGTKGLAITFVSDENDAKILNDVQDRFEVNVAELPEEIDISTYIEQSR
Sequence of UniProt Q9HCG8 (Q9HCG8 whole entry, looked up): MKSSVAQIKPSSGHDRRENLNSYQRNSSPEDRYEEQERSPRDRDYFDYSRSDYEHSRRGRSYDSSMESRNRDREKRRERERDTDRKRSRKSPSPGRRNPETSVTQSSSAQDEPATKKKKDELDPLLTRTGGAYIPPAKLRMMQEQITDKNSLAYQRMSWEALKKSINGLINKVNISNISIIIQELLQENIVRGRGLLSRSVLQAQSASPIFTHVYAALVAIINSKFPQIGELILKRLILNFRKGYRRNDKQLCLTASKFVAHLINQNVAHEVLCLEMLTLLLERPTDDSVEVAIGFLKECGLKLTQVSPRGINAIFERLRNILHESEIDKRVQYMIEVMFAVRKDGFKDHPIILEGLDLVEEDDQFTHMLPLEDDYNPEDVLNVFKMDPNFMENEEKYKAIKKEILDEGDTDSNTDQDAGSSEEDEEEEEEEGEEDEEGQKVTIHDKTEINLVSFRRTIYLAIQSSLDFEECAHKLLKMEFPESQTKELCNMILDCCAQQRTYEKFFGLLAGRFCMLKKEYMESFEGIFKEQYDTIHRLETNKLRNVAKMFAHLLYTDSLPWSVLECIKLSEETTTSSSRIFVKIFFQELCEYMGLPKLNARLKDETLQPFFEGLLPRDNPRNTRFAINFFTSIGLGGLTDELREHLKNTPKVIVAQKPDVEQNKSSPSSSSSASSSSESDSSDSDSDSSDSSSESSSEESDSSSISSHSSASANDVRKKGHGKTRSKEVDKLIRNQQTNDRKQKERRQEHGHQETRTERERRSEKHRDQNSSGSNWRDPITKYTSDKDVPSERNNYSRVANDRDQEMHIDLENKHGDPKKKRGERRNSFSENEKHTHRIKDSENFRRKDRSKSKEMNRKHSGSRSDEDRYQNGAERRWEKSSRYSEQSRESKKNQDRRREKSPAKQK
Sequence of UniProt Q9Y2V7 (Q9Y2V7 whole entry, looked up): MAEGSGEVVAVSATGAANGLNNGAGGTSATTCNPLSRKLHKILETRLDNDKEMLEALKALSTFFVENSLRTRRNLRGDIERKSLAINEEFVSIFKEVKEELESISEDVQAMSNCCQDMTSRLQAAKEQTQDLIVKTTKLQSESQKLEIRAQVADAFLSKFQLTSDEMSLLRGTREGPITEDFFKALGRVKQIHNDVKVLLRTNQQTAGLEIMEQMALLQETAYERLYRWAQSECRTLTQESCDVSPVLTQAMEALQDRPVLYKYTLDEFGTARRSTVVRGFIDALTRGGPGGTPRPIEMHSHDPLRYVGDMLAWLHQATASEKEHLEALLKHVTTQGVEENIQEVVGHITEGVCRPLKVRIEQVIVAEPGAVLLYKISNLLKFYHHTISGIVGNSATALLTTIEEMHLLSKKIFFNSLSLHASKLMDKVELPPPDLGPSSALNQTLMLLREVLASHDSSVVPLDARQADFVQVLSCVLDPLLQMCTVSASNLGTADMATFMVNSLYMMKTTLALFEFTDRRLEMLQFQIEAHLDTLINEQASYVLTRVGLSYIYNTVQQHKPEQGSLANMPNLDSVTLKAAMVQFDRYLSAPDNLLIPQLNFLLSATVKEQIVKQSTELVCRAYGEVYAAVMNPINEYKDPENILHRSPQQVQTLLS
Sequence of UniProt O60762 (O60762 whole entry, looked up): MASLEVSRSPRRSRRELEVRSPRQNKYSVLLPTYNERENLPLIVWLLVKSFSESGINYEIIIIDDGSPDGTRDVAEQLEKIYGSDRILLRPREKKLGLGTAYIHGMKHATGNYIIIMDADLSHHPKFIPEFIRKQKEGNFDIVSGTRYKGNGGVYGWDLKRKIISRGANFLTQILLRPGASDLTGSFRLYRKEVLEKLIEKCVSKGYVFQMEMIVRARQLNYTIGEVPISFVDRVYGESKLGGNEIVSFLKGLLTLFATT
Sequence of UniProt Q9H3Z4 (Q9H3Z4 whole entry, looked up): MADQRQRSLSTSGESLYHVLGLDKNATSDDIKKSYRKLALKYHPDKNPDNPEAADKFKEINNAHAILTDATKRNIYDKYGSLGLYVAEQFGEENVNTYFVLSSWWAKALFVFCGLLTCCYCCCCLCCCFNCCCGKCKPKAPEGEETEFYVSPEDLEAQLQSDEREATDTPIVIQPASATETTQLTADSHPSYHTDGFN
Sequence of UniProt Q92564 (Q92564 whole entry, looked up): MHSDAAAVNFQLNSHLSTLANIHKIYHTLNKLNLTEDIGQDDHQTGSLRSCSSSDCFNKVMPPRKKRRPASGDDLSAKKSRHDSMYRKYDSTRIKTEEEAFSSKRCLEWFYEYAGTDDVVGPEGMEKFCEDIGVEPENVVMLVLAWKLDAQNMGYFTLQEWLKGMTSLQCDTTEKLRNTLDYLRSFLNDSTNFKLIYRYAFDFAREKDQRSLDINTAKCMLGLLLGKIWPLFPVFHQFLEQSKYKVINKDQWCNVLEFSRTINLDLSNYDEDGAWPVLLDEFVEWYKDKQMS
Sequence of UniProt O96017 (O96017 whole entry, looked up): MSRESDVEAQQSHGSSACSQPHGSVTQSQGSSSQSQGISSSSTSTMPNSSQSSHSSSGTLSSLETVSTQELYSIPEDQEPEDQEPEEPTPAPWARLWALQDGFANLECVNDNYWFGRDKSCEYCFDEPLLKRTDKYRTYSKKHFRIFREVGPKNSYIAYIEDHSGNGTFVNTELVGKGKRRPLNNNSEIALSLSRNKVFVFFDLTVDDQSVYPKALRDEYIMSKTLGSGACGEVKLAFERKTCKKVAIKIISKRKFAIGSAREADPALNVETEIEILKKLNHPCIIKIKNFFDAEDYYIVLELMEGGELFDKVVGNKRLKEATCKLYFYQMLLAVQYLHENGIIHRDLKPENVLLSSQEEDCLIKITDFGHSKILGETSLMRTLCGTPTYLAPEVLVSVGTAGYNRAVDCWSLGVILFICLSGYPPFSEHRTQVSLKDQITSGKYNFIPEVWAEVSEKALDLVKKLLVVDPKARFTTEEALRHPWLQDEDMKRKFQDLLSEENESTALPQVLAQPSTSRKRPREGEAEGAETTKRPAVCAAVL
Sequence of UniProt Q6UWP2 (Q6UWP2 whole entry, looked up): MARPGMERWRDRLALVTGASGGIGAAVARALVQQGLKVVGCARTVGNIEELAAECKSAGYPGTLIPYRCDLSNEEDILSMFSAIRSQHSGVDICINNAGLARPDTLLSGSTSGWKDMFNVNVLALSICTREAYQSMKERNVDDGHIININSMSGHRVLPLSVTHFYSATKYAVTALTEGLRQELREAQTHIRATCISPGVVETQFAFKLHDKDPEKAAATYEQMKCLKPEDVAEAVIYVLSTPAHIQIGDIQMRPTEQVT

Row | Target | log2 fold change (lapatinib) | log2 fold change (pictilisib) | log2 fold change (crizotinib) | log2 fold change [1] | log2 fold change (duvelisib) | log2 fold change (gandotinib) | log2 fold change (tozasertib) | log2 fold change (doramapimod) | log2 fold change (bafetinib) | log2 fold change [2] | log2 fold change (nilotinib) | log2 fold change [3] | log2 fold change (dasatinib) | log2 fold change [4] | log2 fold change [5] | log2 fold change (quisinostat) | log2 fold change (tipifarnib) | log2 fold change [6] | log2 fold change [7] | log2 fold change [8]
1 | CSNK1D (UniProt P48730) | -0.098 | 0.066 | 0.052 | -0.153 | 0.007 | 0.059 | 0.008 | -0.011 | -0.01 | -0.177 | 0.199 | -0.384 | 0.028 | -0.551 (active) | -0.059 | -0.049 | -0.139 | 0.021 | 0.072 | 
2 | CTPS2 (UniProt Q9NRF8) | -0.025 | -0.018 | -0.004 | -0.032 | 0.016 | -0.002 | 0.009 | 0.021 | 0.077 | 0.003 | -0.005 | 0.006 | -0.035 | -0.002 | 0.01 | 0.029 | 0.003 | 0.001 | -0.003 | 0.012
3 | DNAJC5 (UniProt Q9H3Z4) | -0.021 | 0.075 | 0.007 | -0.377 (active) | -0.041 | 0.161 | -0.054 | 0.023 | -0.144 | 0.334 (active) | -0.136 | -0.043 | -0.002 | 0.008 | -0.029 | -0.05 | 0.043 | -0.045 | 0.062 | 0.024
4 | CWC22 (UniProt Q9HCG8) | 0.059 | -0.027 | -0.051 | 0.46 (active) | 0.011 | -0.207 | 0.072 | -0.019 | -0.088 | -0.109 | 0.043 | 0.017 | -0.015 | 0.002 | 0.02 | 0.015 | 0 | 0.011 | 0.023 | -0.011
5 | CHORDC1 (UniProt Q9UHD1) | -0.001 | 0.009 | 0.022 | 0.18 | 0.006 | -0.011 | 0.022 | -0.028 | 0.022 | -0.031 | 0.024 | -0.003 | 0.016 | 0.034 | 0.008 | 0.018 | 0.021 | -0.015 | 0 | -0.005
6 | CHEK2 (UniProt O96017) | 0.08 | -0.012 | 0.069 | -0.011 | 0.002 | -0.019 | 0.039 | 0.018 | -0.046 | -0.008 | -0.022 | 0.285 (active) | 0.04 | -0.007 | 0.05 | -0.057 | 0.023 | 0.326 (active) | 0.013 | 0.035
7 | DDX20 (UniProt Q9UHI6) | -0.041 | 0.024 | -0.088 | 0.029 | 0.008 | -0.137 | -0.065 | 0.015 | -0.016 | 0.054 | -0.009 | 0.008 | -0.054 | 0.003 | 0.058 | -0.058 | -0.01 | 0.095 | 0.03 | -0.024
8 | DHRS11 (UniProt Q6UWP2) | -0.017 | 0.014 | 0.024 | -0.035 | 0.024 | -0.007 | 0.028 | -0.032 | -0.051 | -0.02 | 0.058 | 0.017 | -0.018 | 0.008 | 0.03 | 0.024 | 0.002 | 0.037 | 0.002 | 0
9 | CSK (UniProt P41240) | -0.022 | -0.017 | 0.259 | -0.075 | -0.026 | 0.377 | 0.098 | -0.005 | 0.41 | 0 | 0.144 | 0.125 | 0.578 (active) | 0.002 | 0.102 | -0.08 | -0.041 | 0.646 (active) | 0.071 | -0.043
10 | DPM1 (UniProt O60762) | -0.003 | 0.009 | 0.009 | 0.028 | -0.018 | -0.097 | -0.014 | -0.046 | -0.061 | 0.061 | 0.013 | 0.019 | 0.028 | -0.014 | 0.044 | 0.057 | 0.03 | 0.038 | 0.019 | -0.057
11 | COL6A5 (UniProt A8TX70) | -0.07 | -0.035 | -0.197 | -0.966 (active) | 0.013 | 0.295 | -0.099 | 0.053 | -0.13 | 0.486 (active) | 0.134 | 0.009 | -0.11 | -0.185 | -0.038 | -0.377 | -0.236 | 0.017 | 0.051 | -0.014
12 | DENND6A (UniProt Q8IWF6) | -0.077 | -0.079 | 0.028 | -0.013 | -0.022 | -0.006 | -0.038 | 0.054 | -0.099 | 0.086 | 0.012 | -0.009 | 0.053 | 0.017 | 0.095 | -0.084 | -0.041 | 0.018 | -0.032 | -0.011
13 | DCUN1D4 isoform 3 (UniProt Q92564) | 0.072 | 0.046 | -0.02 | 0.001 | 0.02 | -0.104 | -0.009 | 0.004 | -0.003 | -0.039 | 0.023 | -0.007 | -0.062 | -0.009 | -0.046 | 0.066 | 0.017 | -0.019 | -0.036 | -0.043
14 | COG6 (UniProt Q9Y2V7) | 0.012 | -0.019 | -0.104 | -0.137 | 0.014 | -0.115 | -0.011 | 0.037 | -0.071 | 0.142 | 0.004 | 0.038 | -0.085 | -0.041 | -0.005 | -0.068 | -0.045 | -0.016 | -0.008 | -0.06
15 | CIP2A (UniProt Q8TCG1) | -0.02 | -0.045 | -0.101 | -0.049 | 0.012 | -0.218 | 0 | 0.005 | -0.047 | 0.103 | -0.006 | 0.02 | -0.107 | 0.024 | 0.054 | -0.123 | 0.01 | 0.019 | 0.032 | -0.014
16 | DDX39A (UniProt O00148) | -0.004 | 0.021 | 0.006 | -0.022 | 0.004 | -0.104 | -0.008 | -0.046 | -0.004 | 0.093 | -0.002 | 0.02 | 0.001 | 0.007 | 0.06 | -0.018 | -0.053 | 0.075 | 0.036 | -0.013
